BAZ2B block: BAZ2B (human) inhibition; hit rate 4.4% among 360,000; Potency, µM (highest dose often 114 µM), for inactives: at the highest dose activity change, negative = inhibition, most hits filed as inhibitors; AlphaScreen BAZ2B-H3K14Ac peptide displacement; Q9UIF8; note: % is set by controls: 0 for no effect and ±100 for the full control effect; nearly all actives have a fitted effect of over 60% in size
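AlphaScreen displacement of biotin-H3(5-23)K14Ac peptide (50 nM final) from BAZ2B (50 nM final) in PBS pH 7.4, 0.01% Tween-20; complex preformed 30 min RT, then compounds (top 110 uM) 30 min RT, beads 20 min dark.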
PLK1 PBD block: inhibitors of human PLK1 polo-box domain binding; Plk1 PBD binding of FITC phosphopeptide, fluorescence polarization; Potency, µM, for the others: max response, negative = inhibition, hits mostly inhibitors; hit rate 2.8% among 360,000; note: series mostly up to about 57 µM; % is set by controls: 0 for no effect and ±100 for the full control effect; nearly all actives have a fitted effect of over 65% in size
VDR inhibitor: blocks the human vitamin D receptor | P11473 | VDR-SRC2-3 peptide fluorescence polarization, 2 h | Potency, µM, for inactives: max response, negative = inhibition, hits mostly inhibitors | hit rate 0.93% among 400,000 | AID 504847; note: % is set by controls: 0 for no effect and ±100 for the full control effect
Target sequence (P11473 whole entry, looked up): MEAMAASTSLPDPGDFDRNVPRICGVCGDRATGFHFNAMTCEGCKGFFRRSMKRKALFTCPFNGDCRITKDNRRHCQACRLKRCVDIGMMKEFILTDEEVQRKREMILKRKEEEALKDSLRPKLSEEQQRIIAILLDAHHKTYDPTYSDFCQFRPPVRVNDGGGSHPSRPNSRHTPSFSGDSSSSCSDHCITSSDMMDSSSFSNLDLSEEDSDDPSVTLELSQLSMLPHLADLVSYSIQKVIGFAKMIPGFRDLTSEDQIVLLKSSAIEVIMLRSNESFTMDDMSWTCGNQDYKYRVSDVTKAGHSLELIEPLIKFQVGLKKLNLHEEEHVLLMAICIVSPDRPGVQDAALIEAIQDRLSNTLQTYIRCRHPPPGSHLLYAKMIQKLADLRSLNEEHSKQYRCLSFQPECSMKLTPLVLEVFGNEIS
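Reagent solutions, kept cold and dark, are dispensed first; compounds are then pinned in at 23 nl, plates briefly spun, and incubated 2 h at ambient temperature. Inhibition of VDR–SRC2-3 peptide binding is read by fluorescence polarization.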
JMJD2A Tudor inh: JMJD2A Tudor domain (human) inhibition | AlphaScreen JMJD2A-Tudor / H3K4me3 peptide binding | Potency, µM (highest dose often 114 µM), inactives show at the top dose activity change, negative = inhibition, actives largely listed as inhibitors | hit rate 4.4% among 390,000 | AID 504339; note: % is set by controls: 0 for no effect and ±100 for the full control effect; nearly all actives have a fitted effect of over 50% in size
HP1b chromo inh: blocks HP1-beta chromodomain binding to methylated histone tails; AlphaScreen HP1-beta / biotin-H3K9me3 peptide binding; Potency, µM (highest dose often 114 µM), without a hit: top-dose activity change, negative = inhibition, hits mostly inhibitors; P83916; hit rate 0.56% among 390,000; note: nearly all actives have a fitted effect of over 70% in size
Target sequence (P83916 whole entry, looked up): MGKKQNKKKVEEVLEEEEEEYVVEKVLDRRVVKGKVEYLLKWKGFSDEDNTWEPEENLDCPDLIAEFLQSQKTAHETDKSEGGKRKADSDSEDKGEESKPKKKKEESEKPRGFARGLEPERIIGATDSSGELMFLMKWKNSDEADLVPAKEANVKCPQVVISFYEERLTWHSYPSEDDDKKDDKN
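Compound inhibition of the preformed complex between 50 nM HP1-beta and 50 nM biotinylated H3K9me3 peptide was read by AlphaScreen. Buffer was PBS pH 7.4 with 0.01% Tween-20. Incubations ran 30 min at room temperature, with 10 ug/mL donor/acceptor beads.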
G9a block: G9a (human) methyltransferase inhibition; G9a H3K9 monomethylation, AlphaScreen, 2 h; hit rate 8.8% among 350,000; Potency, µM (top dose mostly 102 µM), without a hit: top-dose activity, negative = inhibition, actives largely listed as inhibitors; note: % is set by controls: 0 for no effect and ±100 for the full control effect; nearly all actives have a fitted effect of over 75% in size
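Step 1: enzyme (final 20 nM) with compound, 15 min RT. Step 2: substrate peptide 500 nM and SAM 20 uM, 2 h RT. Step 3: anti-H3K9me1 antibody and AlphaScreen beads, 10 min, then plate read.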
Starred values were filed as active, the others as inactive; ! = a repeat was not active; [ ] = dose if it differs, or a comment. Only some compounds are listed: those with a hit (about 11% of all), similar ones and a draw of the others. Calls come from the whole dose curve; as a rule, active = well fitted curve in the direction sought with a large enough effect; inconclusive = small, poorly fitted or top-dose-only effect, or another doubt; inactive = no such curve, though single readings can be large; an effect the other way counts as inactive or inconclusive. Potency is the fitted concentration of half-maximal effect.

CCOc1ccc2nc(Cl)c(C3CC(c4ccc(C)cc4)=NN3C(=O)CCC(=O)O)cc2c1 (configuration not stated) was read as BAZ2B block inconclusive, VDR inhibitor -22%, JMJD2A Tudor inh 79µM*, HP1b chromo inh -12% and G9a block 3%[59 µM].
For CCOC(=O)N1CCC(N2CCN(S(=O)(=O)CC)CC2)CC1 the results were BAZ2B block -31%, PLK1 PBD block 0%, VDR inhibitor 6%, JMJD2A Tudor inh 4.5µM*, HP1b chromo inh inconclusive and G9a block inconclusive.
Screening O=C(Nc1ccccc1F)c1cc(-c2ccco2)nc2ccccc12 returned PLK1 PBD block inconclusive, VDR inhibitor 3%, JMJD2A Tudor inh inconclusive and HP1b chromo inh -13%.
Screening CCCOc1ccc(Oc2nc(NCC(C)C)nc(N3CCOCC3)n2)nn1 returned BAZ2B block 0%, VDR inhibitor 8%, JMJD2A Tudor inh -18%, HP1b chromo inh 33% and G9a block 2%[59 µM].
`CC1=NN(c2nc(-c3ccc(C)cc3)cs2)C(=O)C1N=Nc1cccc(C)c1` (configuration not stated) gave BAZ2B block inconclusive, PLK1 PBD block -7%, VDR inhibitor -14%, JMJD2A Tudor inh inconclusive, HP1b chromo inh inconclusive and G9a block inconclusive.
OC(Cn1ccnc1)c1ccc(Cl)cc1Cl (configuration not stated) was read as BAZ2B block -2%, PLK1 PBD block -5%, VDR inhibitor -10%, JMJD2A Tudor inh -12%, HP1b chromo inh 14% and G9a block inconclusive.
COC(=O)c1c(NC(C)=O)sc2c1CCCCC2 was read as BAZ2B block inconclusive, PLK1 PBD block inconclusive, VDR inhibitor 0%, JMJD2A Tudor inh -12%, HP1b chromo inh -13% and G9a block 8.9µM*.
Screening C#CCOCCOCCOCCNc1nc(N2CCN(C(=O)[C@H](CCCCN)n3cc(C(N)COC(=O)C(F)(F)F)nn3)CC2)nc(N2CCN(C(=O)[C@H](CCCCN)n3cc(C(N)CC(C)C)nn3)CC2)n1 (some centres not stated) returned BAZ2B block 79µM* and G9a block inconclusive.
`O=C(NCc1ccccc1)c1ccc(CSc2nc3cccnc3n2Cc2ccccc2F)cc1` gave BAZ2B block 22µM*, VDR inhibitor 4%, JMJD2A Tudor inh 5.6µM*, HP1b chromo inh inconclusive and G9a block 3.5µM*.
Cc1cccc(CC2CC(=O)N(c3ccc(C)cc3Br)C2=O)c1 (configuration not stated) was read as BAZ2B block 6%, PLK1 PBD block 2%, VDR inhibitor -4%, JMJD2A Tudor inh 3%, HP1b chromo inh 32% and G9a block 47%.
Screening N#CCCn1cc(CNCc2cccnc2)c(-c2ccccc2)n1 returned VDR inhibitor -10%, JMJD2A Tudor inh 8.9µM* and HP1b chromo inh inconclusive.
`CN1CCCCC1(C)C(=O)NCc1ccc(F)cc1` (configuration not stated) gave PLK1 PBD block -6%.
Screening CCN(CC)CCOC(=O)c1ccc(NC(=O)c2nn(-c3ccc(C)cc3)c(=O)c3c2c2ccccc2n3C)cc1 returned VDR inhibitor -19%, JMJD2A Tudor inh inconclusive, HP1b chromo inh inconclusive and G9a block 3.2µM*.
Screening COc1ccc2c(c1)-c1c(sn(-c3ccc(OC)c(OC)c3)c1=S)C(C)(C)N2 returned BAZ2B block 10µM*, PLK1 PBD block -7%, VDR inhibitor 14%, JMJD2A Tudor inh 35µM*, HP1b chromo inh -81% and G9a block 10µM*.
O=C(N/N=C/c1ccc(O)c(O)c1)c1cccc(S(=O)(=O)N2CCCC2)c1 was read as BAZ2B block -38%, PLK1 PBD block -7%, VDR inhibitor -8%, JMJD2A Tudor inh 7.9µM*, HP1b chromo inh -23% and G9a block 40µM*.
`CCOc1ccc2oc(C(=O)N(C)CC(=O)Nc3ccc(OCC)c(OCC)c3)c(C)c2c1` gave BAZ2B block -34%, PLK1 PBD block 2%, VDR inhibitor 9%, JMJD2A Tudor inh -24%, HP1b chromo inh -6% and G9a block 56µM*.
`CCn1cc(C(=O)OCC(=O)c2cc(C)n(-c3ccccc3)c2C)c(=O)c2ccc(C)nc21` gave BAZ2B block inconclusive, PLK1 PBD block -9%, VDR inhibitor -6%, JMJD2A Tudor inh -17%, HP1b chromo inh -17% and G9a block 21%[59 µM].
COc1ccc(/C=C/C(=O)c2ccc(Cl)cc2)c(OC)c1 was read as BAZ2B block 28%, PLK1 PBD block -1%, VDR inhibitor inconclusive, JMJD2A Tudor inh 11%, HP1b chromo inh 83% and G9a block 60%.
For O=C(NCCSc1c[nH]c2ccccc12)c1ccco1 the results were BAZ2B block 3%, PLK1 PBD block -4%, VDR inhibitor inconclusive, JMJD2A Tudor inh -4%, HP1b chromo inh 35% and G9a block 71µM*.
`Cc1sc(NC(=O)c2ccco2)nc1-c1ccc2c(c1)CC(C)N2C(=O)C1CC1` (configuration not stated) gave BAZ2B block -4%, PLK1 PBD block -17%, VDR inhibitor 4%, JMJD2A Tudor inh -26%, HP1b chromo inh inconclusive and G9a block 45µM*.
For COCCN=C1NC(=O)C(CC(=O)Nc2cccc(Cl)c2C)S1 (configuration not stated) the results were BAZ2B block 2%, PLK1 PBD block -4%, VDR inhibitor -5%, JMJD2A Tudor inh -12%, HP1b chromo inh 28% and G9a block 50µM*.
`O=C(C[C@H]1C[C@H](C(=O)N2CCOCC2)[C@@]2(CCC3CCCC3)c3[nH]c4cc(-c5ccco5)ccc4c3CCN2C1=O)NCCc1ccccn1` gave PLK1 PBD block 0%, VDR inhibitor -22%, JMJD2A Tudor inh inconclusive and HP1b chromo inh inconclusive.
`O=[N+]([O-])c1ccc(O)c(/C=N/Nc2ccc(Cl)nn2)c1` gave BAZ2B block 4µM*, PLK1 PBD block -10%, VDR inhibitor -3%, JMJD2A Tudor inh 7.9µM* and HP1b chromo inh 41%.
For COc1ccc(CNC(=O)c2cc3sccc3n2Cc2ccc(F)cc2)cc1 the results were BAZ2B block -16%, VDR inhibitor -7%, JMJD2A Tudor inh -12%, HP1b chromo inh 25% and G9a block inconclusive.
N#CC1=C(Nc2ccccc2)SC=C(c2ccccc2)N=C1N1CCOCC1 was read as BAZ2B block -1%, PLK1 PBD block -6%, VDR inhibitor -7%, JMJD2A Tudor inh -18%, HP1b chromo inh 36% and G9a block 50µM*.
`Cc1nn(-c2ccc(N3CCCC3)nn2)c(C)c1CCC(=O)N1CCN(c2ccccc2F)CC1` gave BAZ2B block -26%, VDR inhibitor 4%, JMJD2A Tudor inh -25%, HP1b chromo inh 4% and G9a block 12%[59 µM].

Compound activity: PubChem BioAssay, National Center for Advancing Translational Sciences (NCATS)
